Each structure is given as a SMILES string. Where a name gives a salt, the structure may show the parent alone. ± gives the standard deviation of the averaged measurements.

The subject of one assay is E. coli TESEC Mtb DapB. The assay can be described thus: growth (OD600 after 10 h); higher = more growth (less inhibition). Conditions: arabinose induction (level): High; compound 0.1 mM; raw OD600 reference: median of DMSO wells […], cell-free background 0.041. As for the experimental part:
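TESEC E. coli strains in which the native enzyme is deleted and replaced by arabinose-inducible Mtb Asd, DapB, CysH or TrpD, each grown in its selective medium. Strains were screened against the Prestwick library at 0.1 mM and 1% DMSO in 384-well format at low and high arabinose induction. Growth is read as OD600 after 10 h in triplicate.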
In the case of `CCC(=O)OCC(=O)[C@@]1(OC(=O)CC)[C@H](C)C[C@H]2[C@H]3[C@H]([C@@H](O)C[C@@]21C)[C@@]1(C)C=CC(=O)C=C1C[C@H]3Cl` [Alclometasone dipropionate], the growth is 0.198 ± 0.0033.
Same read-out and setting: in the case of `CC(=O)N1CCN(c2ccc(OCC3COC(Cn4ccnc4)(c4ccc(Cl)cc4Cl)O3)cc2)CC1` (stereo not given) [Ketoconazole] it was 0.0759 ± 0.0062; in that of `CC[C@H](c1ccc(O)cc1)[C@@H](CC)c1ccc(O)cc1` [Hexestrol], 0.0653 ± 0.019.
The same measure, in the same setting: in the case of `COc1cc2nc(N3CCN(C(=O)c4ccco4)CC3)nc(N)c2cc1OC` [Prazosin hydrochloride] it was 0.247 ± 0.023.
As to `CCC(C)(C)C(=O)O[C@H]1C[C@@H](C)C=C2C=C[C@H](C)[C@H](CC[C@@H]3C[C@@H](O)CC(=O)O3)[C@H]21` [Simvastatin], the growth was 0.161 ± 0.021.
On the same count and under the same terms, the same measure for `COC(=O)Nc1nc2cc(C(=O)c3ccc(F)cc3)ccc2[nH]1` [Flubendazol]: 0.2 ± 0.01.
Still for that read-out and setting: in the case of `CC1(C)OC(=O)NC1=O` [Dimethadione] it was 0.182 ± 0.0086.
Still for that read-out and setting: the same measure for `O=C1CCc2cc(OCCCCc3nnnn3C3CCCCC3)ccc2N1` [Cilostazol]: 0.16 ± 0.013; for `O=C1c2cccc(O)c2C(=O)c2c(O)cccc21` [1,8-Dihydroxyanthraquinone]: 0.189 ± 0.0068; for `N[C@@H](C(=O)N[C@@H]1C(=O)N2C(C(=O)O)=C(Cl)CS[C@H]12)c1ccccc1` [Cefaclor hydrate]: 0.201 ± 0.0068.
Compound `Clc1ccc(COC(Cn2ccnc2)c2ccc(Cl)cc2Cl)c(Cl)c1` (stereo not given) [Miconazole] displayed a growth of 0.0949 ± 0.0049.
Still for that read-out and setting: the same measure for `CC(=O)OCC1=C(C(=O)O)N2C(=O)[C@@H](NC(=O)Cc3cccs3)[C@H]2SC1` [Cephalothin sodium salt]: 0.206 ± 0.013.
Same read-out and setting: the same measure for `CCOc1ccc2ccccc2c1C(=O)N[C@@H]1C(=O)N2[C@@H]1SC(C)(C)[C@@H]2C(=O)O` [Nafcillin sodium salt monohydrate]: 0.183 ± 0.007.
Same read-out and setting: the same measure for `NCC[C@H](O)C(=O)N[C@@H]1C[C@H](N)[C@@H](O[C@H]2O[C@H](CN)[C@@H](O)[C@H](O)[C@H]2O)[C@H](O)[C@H]1O[C@H]1O[C@H](CO)[C@@H](O)[C@H](N)[C@H]1O` [Amikacin hydrate]: 0.0548 ± 0.0017; for `CC1(C)[C@H](C(=O)O)N2C(=O)C[C@H]2S1(=O)=O` [Sulbactam]: 0.2 ± 0.006.
Take `NC[C@@H]1O[C@H](O[C@H]2[C@@H](O)[C@H](O[C@@H]3[C@@H](O)[C@H](N)C[C@H](N)[C@H]3O[C@H]3O[C@H](CO)[C@@H](O)[C@H](O)[C@H]3N)O[C@@H]2CO)[C@H](N)[C@@H](O)[C@@H]1O` [Paromomycin sulfate]: the growth was found to be 0.195 ± 0.0097.
Same read-out and setting: in the case of `CCN1CCCC1CNC(=O)c1cc(S(=O)(=O)CC)c(N)cc1OC` (stereo not given) [Amisulpride] it was 0.224 ± 0.02; in that of `OC(Cn1cncn1)(Cn1cncn1)c1ccc(F)cc1F` [Fluconazole], 0.195 ± 0.013; in that of `CC(C)/N=c1\cc2n(-c3ccc(Cl)cc3)c3ccccc3nc-2cc1Nc1ccc(Cl)cc1` [Clofazimine], 0.248 ± 0.023.
On the same count and under the same terms, in the case of `O=C1CC[C@@H](C(=O)N2CSC[C@H]2C(=O)O)N1` [Pidotimod] it was 0.191 ± 0.013.

Staying with this assay, now noted: arabinose induction (level): Low; compound 0.1 mM; raw OD600 reference: median of DMSO wells 0.227, cell-free background 0.041.
With `CCC(=O)OCC(=O)[C@@]1(OC(=O)CC)[C@H](C)C[C@H]2[C@H]3[C@H]([C@@H](O)C[C@@]21C)[C@@]1(C)C=CC(=O)C=C1C[C@H]3Cl` [Alclometasone dipropionate], the growth was found to be 0.215 ± 0.0041.
On the same count and under the same terms, in the case of `CC(=O)N1CCN(c2ccc(OCC3COC(Cn4ccnc4)(c4ccc(Cl)cc4Cl)O3)cc2)CC1` (stereo not given) [Ketoconazole] it was 0.0712 ± 0.0069.
In the case of `CC[C@H](c1ccc(O)cc1)[C@@H](CC)c1ccc(O)cc1` [Hexestrol], the growth was found to be 0.054 ± 0.0072.
The same measure, in the same setting: in the case of `COc1cc2nc(N3CCN(C(=O)c4ccco4)CC3)nc(N)c2cc1OC` [Prazosin hydrochloride] it was 0.285 ± 0.029; in that of `CCC(C)(C)C(=O)O[C@H]1C[C@@H](C)C=C2C=C[C@H](C)[C@H](CC[C@@H]3C[C@@H](O)CC(=O)O3)[C@H]21` [Simvastatin], 0.175 ± 0.0069.
The same measure, in the same setting: in the case of `COC(=O)Nc1nc2cc(C(=O)c3ccc(F)cc3)ccc2[nH]1` [Flubendazol] it was 0.231 ± 0.03; in that of `CC1(C)OC(=O)NC1=O` [Dimethadione], 0.199 ± 0.05; in that of `O=C1CCc2cc(OCCCCc3nnnn3C3CCCCC3)ccc2N1` [Cilostazol], 0.181 ± 0.0043.
Same read-out and setting: the same measure for `O=C1c2cccc(O)c2C(=O)c2c(O)cccc21` [1,8-Dihydroxyanthraquinone]: 0.255 ± 0.067.
`N[C@@H](C(=O)N[C@@H]1C(=O)N2C(C(=O)O)=C(Cl)CS[C@H]12)c1ccccc1` [Cefaclor hydrate] had a growth of 0.247 ± 0.017.
Still for that read-out and setting: in the case of `Clc1ccc(COC(Cn2ccnc2)c2ccc(Cl)cc2Cl)c(Cl)c1` (stereo not given) [Miconazole] it was 0.134 ± 0.1.
Still for that read-out and setting: in the case of `CC(=O)OCC1=C(C(=O)O)N2C(=O)[C@@H](NC(=O)Cc3cccs3)[C@H]2SC1` [Cephalothin sodium salt] it was 0.258 ± 0.0063.
The same measure, in the same setting: the same measure for `CCOc1ccc2ccccc2c1C(=O)N[C@@H]1C(=O)N2[C@@H]1SC(C)(C)[C@@H]2C(=O)O` [Nafcillin sodium salt monohydrate]: 0.22 ± 0.0024; for `NCC[C@H](O)C(=O)N[C@@H]1C[C@H](N)[C@@H](O[C@H]2O[C@H](CN)[C@@H](O)[C@H](O)[C@H]2O)[C@H](O)[C@H]1O[C@H]1O[C@H](CO)[C@@H](O)[C@H](N)[C@H]1O` [Amikacin hydrate]: 0.0518 ± 0.0032.
`CC1(C)[C@H](C(=O)O)N2C(=O)C[C@H]2S1(=O)=O` [Sulbactam] showed a growth of 0.225 ± 0.025.
In the case of `NC[C@@H]1O[C@H](O[C@H]2[C@@H](O)[C@H](O[C@@H]3[C@@H](O)[C@H](N)C[C@H](N)[C@H]3O[C@H]3O[C@H](CO)[C@@H](O)[C@H](O)[C@H]3N)O[C@@H]2CO)[C@H](N)[C@@H](O)[C@@H]1O` [Paromomycin sulfate], the growth is 0.26 ± 0.034.
`CCN1CCCC1CNC(=O)c1cc(S(=O)(=O)CC)c(N)cc1OC` (stereo not given) [Amisulpride] returned a growth of 0.239 ± 0.031.
The same measure, in the same setting: in the case of `OC(Cn1cncn1)(Cn1cncn1)c1ccc(F)cc1F` [Fluconazole] it was 0.213 ± 0.032; in that of `CC(C)/N=c1\cc2n(-c3ccc(Cl)cc3)c3ccccc3nc-2cc1Nc1ccc(Cl)cc1` [Clofazimine], 0.261 ± 0.012.
Regarding `O=C1CC[C@@H](C(=O)N2CSC[C@H]2C(=O)O)N1` [Pidotimod], the growth came to 0.235 ± 0.037.
